# SKKanGAS inh: SKKanGAS growth inhibition. S. pyogenes SKKanGAS, kanamycin growth, BacTiter-Glo, 6 h. inhibition, % at 7.5 µM. 300,000 tested, 1.3% active. AID 1662;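 active = mean replicate score, as percent of positive control median, at least 50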;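 also: strain carries kanamycin resistance gene driven by streptokinase promoter and grows in 40 µg/ml kanamycin; loss of luminescence reflects streptokinase promoter inhibition or plain growth inhibition; 0% = median of DMSO wells and 100% = positive control at its reference dose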
# tim10-1 inh: inhibits growth of tim10-1 mutant yeast; S. cerevisiae tim10-1 ts strain growth, BacTiter-Glo, 24 h; 330,000 tested, 2.2% active; inhibition, % at 20 µM;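 active = inhibition of at least 40%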;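 also: mutant grown at 25 °C; 0% = DMSO wells with yeast and 100% = wells holding no yeast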
# tim23-1 inh: inhibits growth of tim23-1 mutant yeast. S. cerevisiae tim23-1 growth, BacTiter-Glo luminescence, 24 h. inhibition, % at 20 µM. 330,000 tested, 1.3% active;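 active = growth inhibition of the mutant yeast at or above 50%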;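 also: temperature-sensitive mutant grown at 25 °C; plate controls were DMSO-treated mutant yeast for no effect and medium wells lacking yeast for full effect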
# NLRP3 yeast inh: inhibitors of NALP3 inflammasome in yeast | Yeast reconstituted NLRP3/ASC/caspase-1, beta-gal luminescence, 24 h | inhibition, % at 10 µM | 330,000 tested, 0.39% active;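 active = inhibition of 50% or more; inactive = inhibition below 50%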;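 also: plate controls were induced DMSO wells for no effect and uninduced yeast grown without galactose for full effect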
# PfHsp90 yeast 2: reduces growth (ATP signal) of yeast expressing P. falciparum Hsp90; S. cerevisiae expressing PfHsp90, BacTiter-Glo ATP, 48 h; yeast lacking PDR1 and PDR3 efflux regulators; inhibition, % at 9.4 µM; 310,000 tested, 0.32% active;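 active = every replicate shows inhibition above about 80%, whatever the replicate mean, limit read from the data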;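 also: 0% = DMSO neutral controls and 100% = 20 µM radicicol positive controls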
# TIM10 inh: TIM10 yeast growth inhibition; AID 463195; S. cerevisiae TIM10 strain growth, BacTiter-Glo luminescence, 24 h; 330,000 tested, 1.4% active; inhibition, % at 10 µM;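 active = inhibition of 40% or more at the single tested concentration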;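 also: wild-type TIM10 isogenic control strain grown at permissive 25 °C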
# tim10-1 confirm: confirmation of tim10-1 mutant yeast growth inhibitors | S. cerevisiae tim10-1 ts strain growth, BacTiter-Glo, 24 h | inhibition, % at 20 µM | shares compounds with tim10-1 inh | 7,400 tested, 56% active;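 active = inhibition of yeast growth at or above a set limit in either of two repeat tests at 20 µM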;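 also: tim10-1 mutant grown at permissive 25 °C to find synthetic lethal compounds; 0% = DMSO yeast wells and 100% = medium wells without yeast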
# Starred values were filed as active, the others as inactive; / = no result shown. Sampled rows, rich in hits. Any-hit rate of the full collection: about 4.5%.
SMILES,SKKanGAS inh,tim10-1 inh,tim23-1 inh,NLRP3 yeast inh,PfHsp90 yeast 2,TIM10 inh,tim10-1 confirm
Cc1cnc[nH]1,/,0,-3,6,21,3,/
Cc1cccnc1-n1c(CN2C(=O)c3ccccc3C2=O)nc2ccccc2c1=O,1,51*,32,-17,7,20,30*
CCCCn1c(O)c(C(CC)=Nc2ccc(OC)cc2OC)c(=O)[nH]c1=O,10,41*,35,5,-21,21,16
Cn1c(O)c(C(=NCCN2CCCCC2)c2ccccc2Cl)c(=O)n(C)c1=O,6,15,-8,-11,/,-16,/
Brc1ccc2[nH]cc(/C=N/N3CCCCC3)c2c1,-3,42*,47,28,-7,18,22
Cc1noc(C)c1CSCC(=O)Nc1ccc(C#N)c(Cl)c1,/,-12,-2,4,2,0,/
COc1ccc(-c2nn(Cc3ccccc3)cc2C(=O)NC2CC2)cc1OC,/,5,14,17,-9,0,/
Cn1c(O)c(C(c2ccncc2)c2c(O)n(C)c(=S)n(C)c2=O)c(=O)n(C)c1=S,-2,42*,11,5,/,-17,14
COC(=O)C1=C(c2ccc(OC)c(OC)c2)C[C@@H]2CC[C@H]1N2C(=O)N1CCc2cc(OC)c(OC)cc2C1,/,-1,14,10,-44,8,/
O=C1/C(=C\c2cc3c(cc2Br)OCO3)N2CCC1CC2,-8,53*,48,-3,1,28,38*
C=C(C=O)CC1CC(O)[C@]2(C)OC3CC4OC5C[C@]6(C)O[C@]7(C)CCC8OC9C[C@]%10(C)OC%11C(C)=CC(=O)OC%11CC%10OC9C[C@@H](C)C8OC7CC6O[C@]5(C)CC5OC5C4OC3CC2O1 (some centres not stated),26,59*,-7,29,-3,-14,29*
CCCNC(=O)N1[C@H]2CC[C@@H]1C(C(=O)OC)=C(c1ccc3ccccc3c1)C2,/,24,10,9,24,-3,/
CCCCC1(CCCC)C(=O)NC(=Nc2cccc(C)c2)NC1=O,2,40*,30,22,18,10,26
N#Cc1cc2c(nc1SCC(=O)Nc1cc(Cl)ccc1Cl)C1CCN2CC1,8,40*,21,19,13,11,23
CCC1(Cc2ccccc2)C(=O)NC(=S)N(C)C1=O (configuration not stated),/,/,/,/,35,/,/
Oc1c(Cl)c(Cl)c(Cl)c(Cl)c1Cl,-1,47*,39,40,23,39,31*
N[C@@H](Cc1c[nH]c2ccccc12)c1nnc(SCc2ccccc2)o1,-5,43*,38,19,5,33,47*
CN1C(=O)c2ccccc2Sc2ccc(C(=O)N3CCC4(CC3)OCCO4)cc21,-1,2,29,14,/,28,/
COc1ccc2nc(NC(=O)CCc3nc(C4=CCN(C)CC4)no3)sc2c1,2,43*,12,1,-7,-1,13
CCc1ccccc1NC(=O)CSc1nnc([C@@H](N)Cc2c[nH]c3ccccc23)o1,2,23,26,1,-2,29,/
CC(C)(C)c1cc([N+](=O)[O-])cc(C(C)(C)C)c1O,3,49*,43,12,/,25,44*
COc1ccccc1N1C(=O)NC(=O)/C(=C\c2cnn(-c3ccccc3)c2)C1=O,-1,5,6,5,20,2,/
C=C(C)CSc1nnc([C@@H](N)Cc2c[nH]c3ccccc23)o1,2,42*,33,16,20,26,56*
Clc1ccc(C[n+]2c(-c3ccccc3)cc(-c3ccccc3)cc2-c2ccccc2)cc1,1,45*,31,16,18,37,38*
CCOc1cccc(CNCCc2c(C)[nH]c3ccc(OC(F)(F)F)cc23)c1O,4,8,-8,9,23,-2,/
SMILES,SKKanGAS inh,tim10-1 inh,tim23-1 inh,NLRP3 yeast inh,PfHsp90 yeast 2,TIM10 inh,tim10-1 confirm
CN(C)C(=O)Oc1ccc2c(=O)c(Oc3ccccc3Br)coc2c1,-6,46*,29,0,19,15,13
C=CCN1CCc2cccc3c2[C@H]1Cc1ccc(O)c(O)c1-3,6,-1,15,27,-1,1,/
Cc1ccc(/C=C2/Sc3ccc(C(=O)N4CCC5(CC4)OCCO5)cc3NC2=O)cc1,53*,47*,40,0,1,23,20
COc1ccc(Cn2c(O)c(/C=N/NC(=O)c3ccccc3O)c(=O)[nH]c2=O)cc1,27,21,-21,-2,-4,16,/
CCOCCCn1c(N)c(C(=O)Nc2sc3c(c2C(=O)OC)CCCC3)c2nc3ccccc3nc21,20,4,6,12,-26,17,/
COC/C=C1\CN2C3C[C@@H]1[C@H]1COC4=Nc5cc(OC)c(OC)c(OC)c5[C@@]43C[C@@H]12,1,3,7,12,3,-8,/
CCC(C)N1C(=O)NC(=O)C2(Cc3c(ccc4ccccc34)N(C)C2)C1=O (configuration not stated),13,45*,31,13,1,23,31*
CC(C)=CCSc1nnc([C@@H](N)Cc2c[nH]c3ccccc23)o1,3,45*,33,19,-9,9,32*
CC(=O)OC[C@]12CCC(C)=C[C@H]1O[C@@H]1[C@H](O)[C@@H](OC(C)=O)[C@@]2(C)[C@]12CO2,/,54*,26,19,/,26,49*
O=C1NC(=O)C(=Cc2ccccc2OCCOc2ccc([N+](=O)[O-])cc2)C(=O)N1,/,/,/,/,8,/,/
CCC(C)C1NC(=O)C(NC(=O)C(CC(C)C)N(C)C(=O)C2CCCN2C(=O)C(C)O)C(C)OC(=O)C(Cc2ccc(OC)cc2)N(C)C(=O)C2CCCN2C(=O)C(CC(C)C)NC(=O)[C@H](C)C(=O)[C@H](C(C)C)OC(=O)CC1O (some centres not stated),/,/,/,/,-18,/,/
COc1ccc(-c2cc(=O)oc3c(C)c(OC(C)C(=O)N4C[C@H]5C[C@@H](C4)c4cccc(=O)n4C5)ccc23)cc1 (some centres not stated),8,0,5,2,15,2,/
O=C1NC(=O)N(CCc2ccc(F)cc2)C(=O)/C1=C/c1cccs1,11,52*,44,2,/,1,-6
COC(=O)C1=C(c2c(C)noc2C)C[C@@H]2CC[C@H]1N2C(=O)N1CCCCC1,/,6,1,10,-22,5,/
COc1ccc2c(c1)CC1(CN2C)C(=O)NC(=O)N(CCc2ccccc2)C1=O (configuration not stated),2,3,22,24,-11,-11,/
Cc1[nH]nc2ccc(-c3cncc(OC[C@@H](N)Cc4c[nH]c5ccccc45)c3)cc12,/,/,/,/,-7,/,/

# From PubChem
